Screens (PubChem)
Rows were chosen to be rich in hits. Some 4.1% of all compounds tested hit in one or more screens of this group.
hgDAF12 agonist = hgDAF-12 agonism, primary luciferase screen. HEK293 GAL4-hgDAF12 UAS-luciferase reporter, agonist luminescence; normalized to butyrate control. activation, % at 6.8 µM. 370,000 compounds, 1.8% hits. AID 687014;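 active = activation above a cutoff set at the mean of all screened compounds plus 3 SD, cut at about 10% in these data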
DAX1 inh-1 = blocks DAX1 repression of SF-1 activated StAR promoter; HEK293T StAR-luciferase reporter, SF-1/DAX-1 repression relief; inhibition, % at 6.8 µM; 370,000 compounds, 1.1% hits; AID 652010;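 active = inhibition above the mean over all tested compounds plus 3 SD, cut at about 3.6% in these data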;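 also: higher inhibition means more luminescence from relief of DAX-1 repression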
hcDAF12 agonist = activates DAF-12 receptor from parasite H. contortus; AID 652067; HEK293 hcDAF-12 lit1-tk-luc reporter, luminescence; 0% DMSO, 100% Δ7-dafachronic acid; activation, % at 6.8 µM; 370,000 compounds, 1.4% hits;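 active = activation above the mean of all tested compounds plus 3 SD, cut at about 5.5% in these data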
DAX1 inh-2 = inhibits human nuclear receptor DAX1; 340,000 compounds, 0.99% hits; inhibition, % at 6.75 µM; P51843; HEK293 Gal4-DAX1 luciferase reporter, luminescence;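 active = inhibition above the mean over all tested compounds plus 3 SD, cut at about 4.2% in these data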;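 also: inhibition shows as a rise in luminescence from relieved DAX1 repression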
Target sequence (P51843 207-470 limits assumed): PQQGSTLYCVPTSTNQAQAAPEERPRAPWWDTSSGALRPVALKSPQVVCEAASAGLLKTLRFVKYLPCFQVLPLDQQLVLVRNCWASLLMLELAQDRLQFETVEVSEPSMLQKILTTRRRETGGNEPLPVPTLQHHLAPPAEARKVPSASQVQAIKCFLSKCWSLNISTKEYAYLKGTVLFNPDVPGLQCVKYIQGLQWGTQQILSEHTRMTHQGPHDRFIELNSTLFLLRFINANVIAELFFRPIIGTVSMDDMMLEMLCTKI
ssDAF-12 act = activators of S. stercoralis DAF-12 nuclear receptor. 370,000 compounds, 1% hits. HEK293 ssDAF-12/GRIP1 lit1-tk-luc reporter, luminescence; % of 3 µM dafachronic acid response. activation, % at 6.8 µM;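 active = activation above the mean over all tested compounds plus 3 SD, cut at about 0.9% in these data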
LXR ag = activates human LXR-beta, counter-screen for hcDAF-12 agonists; activation, % at 6.8 µM; HEK293 Gal4-LXR tk-luc reporter, luminescence, 24 h; normalized: DMSO 0%, positive control 100%; 3,400 tested, under 10 active; shares compounds with hcDAF12 agonist; AID 743027;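 active = mean percent activation of the reporter above a cutoff set as the average over tested compounds plus their standard deviation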
Target sequence (P55055 whole entry, looked up, the tested form may be a part): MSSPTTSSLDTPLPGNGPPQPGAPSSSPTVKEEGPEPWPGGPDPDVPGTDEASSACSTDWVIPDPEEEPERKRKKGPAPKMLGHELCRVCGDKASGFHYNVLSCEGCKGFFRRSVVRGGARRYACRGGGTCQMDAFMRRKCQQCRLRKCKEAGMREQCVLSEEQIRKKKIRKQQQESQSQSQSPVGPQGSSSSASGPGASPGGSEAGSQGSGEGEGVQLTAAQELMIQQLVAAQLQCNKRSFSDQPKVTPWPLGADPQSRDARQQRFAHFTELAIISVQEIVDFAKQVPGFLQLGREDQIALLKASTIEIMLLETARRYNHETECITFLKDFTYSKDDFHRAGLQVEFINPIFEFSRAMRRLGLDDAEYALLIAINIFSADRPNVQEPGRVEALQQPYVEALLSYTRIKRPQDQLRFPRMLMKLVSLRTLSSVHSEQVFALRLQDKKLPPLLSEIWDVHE
hcDAF12 ag = confirmation of H. contortus DAF-12 agonists; shares compounds with hcDAF12 agonist; HEK293 hcDAF-12 lit1-tk-luc reporter, luminescence; % of Δ7-dafachronic acid response; activation, % at 6.8 µM; 3,400 compounds, 61% hits; AID 743032;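 active = mean activation across triplicate tests above the threshold derived from the earlier primary screen, cut at about 5.5% in these data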
Each line names hits and unclear results; the compound was inactive in the other large screens (follow-up assays come after a bar, where shown).

CC(C)C[C@H]1COc2cccc(N3CCCCC3)c2S(=O)(=O)N1	none (no result: DAX1 inh-2)
CCc1ccc(CN2CCC(n3nccc3NC(=O)c3ccccc3C)CC2)cc1	none
Cc1ccc(/C=C(/NC(=O)c2ccccc2)C(=O)NC(Cc2c[nH]c3ccccc23)C(=O)O)cc1 (centres undefined)	none
CC(=O)Nc1ccc(S(=O)(=O)Nc2nc3ccccc3nc2N2CCc3ccccc3C2)cc1	hcDAF12 agonist 11, ssDAF-12 act 2.2 | LXR ag inactive | hcDAF12 ag 6.7
COC(=O)N/N=C/c1c[nH]c2ccccc12	none
CCN1c2ccccc2NC2C1C(C(C)=O)C(=O)N2c1ccc(Cl)cc1 (centres undefined)	hcDAF12 agonist 8.8 | LXR ag inactive | hcDAF12 ag inactive
Cc1cccc(C)c1Nc1nnc(SCc2nc3ccccc3s2)s1	hgDAF12 agonist 13, hcDAF12 agonist 12, ssDAF-12 act 0.9 | LXR ag inactive | hcDAF12 ag 11
O=C(CC1CCCC1)N[C@@H](Cc1cccnc1)C(=O)N1CCC[C@H]1C(=O)NCCc1ccccc1Cl	none (no result: DAX1 inh-2)
C[C@H]1[C@@H](NC(=O)c2ccc(Cl)c(C(F)(F)F)c2)CC[C@@]23CCCN2C(=O)CCC[C@@H]13	none (no result: DAX1 inh-1, DAX1 inh-2)
O=C(NCCCn1ccnc1)c1ccc(Cl)cc1[N+](=O)[O-]	none
O=C(CN1CCN(Cc2ccccc2)CC1)N/N=C\c1c2ccccc2cc2ccccc12	none (no result: DAX1 inh-2)
Cc1ccc(S(=O)(=O)n2c(C)nc3ccccc32)cc1	none
CN(C)c1ccc(C(=O)Nc2nc3c(s2)CCCC3)cc1	hgDAF12 agonist 12, DAX1 inh-1 3.8, hcDAF12 agonist 7.7 | LXR ag inactive | hcDAF12 ag 8.4
NC1=NC(=O)/C(=C\c2ccc(-c3ccc(Cl)cc3)o2)S1	hcDAF12 agonist 6.5, ssDAF-12 act 0.9 | LXR ag inactive | hcDAF12 ag 7.7
O=C(CCCOc1ccccc1)N1CCN(c2ccccn2)CC1	hcDAF12 agonist 10 | LXR ag inactive | hcDAF12 ag 6.4
c1ccc(-c2ccc(OCCCNC3CCCC3)cc2)cc1	none (no result: DAX1 inh-2)
Cn1cc(-c2nnc(-c3ccccc3)o2)c2ccccc21	hgDAF12 agonist 17, hcDAF12 agonist 7.9, ssDAF-12 act 1.3 | LXR ag inactive | hcDAF12 ag 18
CCCC1CCC2(CCCN2CCOC(=S)Nc2ccccc2OC)CC1 (centres undefined)	none (no result: DAX1 inh-1, DAX1 inh-2)
O=C(Nc1ccc2c(c1)OCO2)c1cccs1	hgDAF12 agonist 12, hcDAF12 agonist 6.6 | LXR ag inactive | hcDAF12 ag 6.1
Cn1c(O)c(N=Nc2nc(-c3ccccc3)cs2)c2ccccc21	hcDAF12 agonist 12 | LXR ag inactive | hcDAF12 ag 7.4
COCCCN1C(=O)[C@H](CC(=O)NCc2cccs2)[C@]2(C(=O)OC)CCCCC=C12	none (no result: DAX1 inh-2)
COc1cccc(-c2ccc(NC(=O)C3CCCN(Cc4cc(C)[nH]n4)C3)cc2)c1 (centres undefined)	hcDAF12 agonist 7.0 | LXR ag inactive | hcDAF12 ag inactive
Cc1nn(CC(=O)NCc2ccccc2Cl)c(C)c1[N+](=O)[O-]	none
CC(CCc1ccccc1)NC(=O)CN1CCOc2ccccc21 (centres undefined)	none
Nc1ccc(N=Nc2ccccc2)c2cccnc12	hcDAF12 agonist 7.4 | LXR ag inactive | hcDAF12 ag 9.5
Cn1c(=N)n(CC(=O)c2ccc(Br)cc2)c2ccccc21	hgDAF12 agonist 17, hcDAF12 agonist 23, DAX1 inh-2 4.9, ssDAF-12 act 4.4 | LXR ag inactive | hcDAF12 ag 29
O=C(Cn1cc([N+](=O)[O-])cn1)Nc1ccccn1	none
Cc1ccc(NC(=O)c2ccc(F)cc2F)cc1	hcDAF12 agonist 8.9 | LXR ag inactive | hcDAF12 ag inactive
C=CCOC(=O)N[C@H](c1cccc(OC)c1)[C@H](C)/C=C/CC(=O)OC	none (no result: DAX1 inh-2)
COC(=O)[C@]12CCCCC=C1N(Cc1ccc(OC)cc1)C(=O)[C@@H]2CC(=O)NCC1CCCCC1	none (no result: DAX1 inh-2)
CCn1c(SCC(=O)NCCc2ccccc2)nc2c([nH]c3ccccc32)c1=O	hcDAF12 agonist 7.2 | LXR ag inactive | hcDAF12 ag 6.7
COc1ccc(-c2cc(-c3nnc(SCc4cccc5ccccc45)n3N)[nH]n2)cc1	none (no result: DAX1 inh-2)
COc1cc2c(cc1NC(=O)C(C)Sc1cccc[n+]1[O-])oc1ccccc12 (centres undefined)	hcDAF12 agonist 9.6 | LXR ag inactive | hcDAF12 ag inactive
O=C(/C=C/c1ccc(-c2ccccc2[N+](=O)[O-])o1)c1ccco1	hcDAF12 agonist 7.9 | LXR ag inactive | hcDAF12 ag inactive
Cc1ccc(-c2nc(NCCCN(C)C)c3ccccc3n2)cc1	hgDAF12 agonist 11, hcDAF12 agonist 8.3 | LXR ag inactive | hcDAF12 ag 11
CCCCNC(=O)C1CCCN1C(=O)Nc1cc(Cl)cc(Cl)c1 (centres undefined)	none (no result: DAX1 inh-2)
c1ccc2c(-c3nc4ccccc4[nH]3)cccc2c1	none
Cc1cc(C)c(C#N)c(SCc2nc3ccccc3c(=O)[nH]2)n1	none
Cc1ccccc1C(=O)Nc1ccc2c(c1)OCO2	hgDAF12 agonist 13, hcDAF12 agonist 6.8 | LXR ag inactive | hcDAF12 ag inactive
COc1ccc(Cl)cc1C(=O)Nc1ccc2c(c1)OCCO2	hcDAF12 agonist 8.6, DAX1 inh-2 8.4, ssDAF-12 act 3.0 | LXR ag inactive | hcDAF12 ag 12
COC(=O)C1=C(C)N(Cc2ccccc2C(F)(F)F)C(=NCc2ccc(OC)cc2)NC1c1ccc(Cl)cc1 (centres undefined)	none (no result: DAX1 inh-2)
CC(=O)N1N=C2c3ccccc3CCC2C1c1cccs1 (centres undefined)	none (no result: DAX1 inh-2)
COc1ccc(Cn2ccc3ccc(-c4ccc5ccn(Cc6ccc(OC)cc6)c5c4)cc32)cc1	none (no result: DAX1 inh-2)
c1ccc2c(c1)oc1c(NCCCn3ccnc3)ncnc12	none
Oc1ccccc1-c1nc(N2CCN(Cc3ccccc3)CC2)c2ccccc2n1	hcDAF12 agonist 8.5 | LXR ag inactive | hcDAF12 ag inactive
Cc1sc2ncnc(N/N=C/c3ccccc3O)c2c1C	hcDAF12 agonist 7.2 | LXR ag inactive | hcDAF12 ag inactive
CCc1ccc(/C=C\C(=O)N2CCCC2)cc1	none
COC(=O)[C@]12C[C@H](CC(=O)N3CCOCC3)C(=O)N(CCC3=CCCCC3)C1=C[C@H](C(C)C)O[C@@H]2C1CC1	none (no result: DAX1 inh-2)
Cc1ccc(C(=O)Nc2cccc3cccnc23)cc1C	hcDAF12 agonist 9.7 | LXR ag inactive | hcDAF12 ag 8.8
CCN(C[C@H]1N[C@@](CC)(C(=O)OC)[C@H]2C(=O)N(C)C(=O)[C@@H]12)C(=O)c1ccc(F)cc1	hcDAF12 agonist 12 | LXR ag inactive | hcDAF12 ag inactive
CCOC(=O)c1c(C)oc2c1c1c(c3ccccc32)OCN(Cc2ccccn2)C1	hcDAF12 agonist 6.8, ssDAF-12 act 1.2 | LXR ag inactive | hcDAF12 ag 8.5
